About 2,000 (0.59%) of roughly 340,000 compounds were called active. Shown is part of a subset that was picked to be rich in actives. Unmarked numbers belong to inactive results. Rule as the data show it: active = activation mostly above about 9.5% (no sharp cut-off); inactive = mostly below about 7.6%.
molecular target: 5-hydroxytryptamine receptor 5A (Homo sapiens) (UniProt P47898); assay: activation of human 5-HT5A receptor – cell-based, luminescence, full-deck HTS, counter-screen for OPRM1-OPRD1 heterodimer agonist project, primary screen (AID 504692); conditions: HTR5A agonist assay, at 9.3 µM, active compounds read high;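 also: 0% = cells with vehicle only and 100% = reference agonist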
Sequence (P47898 whole entry, looked up): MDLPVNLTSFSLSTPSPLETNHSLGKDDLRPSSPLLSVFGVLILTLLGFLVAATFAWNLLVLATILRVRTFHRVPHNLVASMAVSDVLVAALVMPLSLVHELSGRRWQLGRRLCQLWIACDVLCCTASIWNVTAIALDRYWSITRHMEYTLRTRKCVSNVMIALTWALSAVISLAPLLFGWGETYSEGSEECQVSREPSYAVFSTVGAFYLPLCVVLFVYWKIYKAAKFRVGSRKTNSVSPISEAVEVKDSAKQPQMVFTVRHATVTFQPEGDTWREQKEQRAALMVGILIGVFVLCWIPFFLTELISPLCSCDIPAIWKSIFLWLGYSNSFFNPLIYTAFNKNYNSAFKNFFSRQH

Structure (SMILES) | activation
COC(=O)c1c(NC(=O)C2CC(C)=C(C)CC2C(=O)O)sc2c1CCCCC2 (centres undefined) | 5.77%
COc1cccc(NC(=O)CN(C)CC(=O)Nc2ccc3c(c2)CCC3)c1 | 7.9%
CCCCCN(C(=O)NC(=O)Nc1ccccc1OC)S(C)(=O)=O | -1.57%
CCOC(=O)C1=C(O)/C(=C/c2ccc(OCC(=O)Nc3ccc(C)cc3)cc2)N=C1C | 23.3% (active)
CCOC(=O)c1c(-c2ccc(C)cc2C)csc1NC(=O)CSc1nnnn1C | 0.24%
CCOc1cc2c(Cl)ncnc2c(OCC)c1OCC | 2%
Brc1ccc(-c2nn[nH]n2)cc1 | 8.54%
CNS(=O)(=O)c1cccc(C(=O)OCCCC(=O)c2ccccc2)c1 | 2.3%
CCC(C)C(N=C1NS(=O)(=O)c2ccccc21)C(=O)N1CCC(C)CC1 (centres undefined) | -4.84%
CCn1nc(C(=O)OCC(=O)N2c3ccccc3CC2C)c2ccccc2c1=O (centres undefined) | 36.7% (active)
Cn1cc([N+](=O)[O-])c(C(=O)Nc2ccc3c(c2)OCCO3)n1 | -1.8%
COc1ccc(Nc2cc(=O)oc3ccccc23)cc1 | 2.95%
Cc1cc(C)cc(C(=O)N(CCc2ccccc2)C2=CC3CCC(C2)N3C)c1 (centres undefined) | 7.8%
CCOC(=O)c1c(NC(=O)NC(C)(C)C)sc2c1CCN(C)C2 | -2.16%
Cc1ccc(S(=O)(=O)N(CC(=O)NCCSC2CCCCC2)c2ccccc2F)cc1 | 2.64%
CCCN(CC1CC1)C(=S)NC(=O)c1ccccc1Br | -3.6%
Cc1ccc(S(=O)(=O)N(Cc2cccc([N+](=O)[O-])c2)C(=O)N2CCN(C)CC2)cc1 | 0.8%
Cc1ccc(C(=O)NC2CCN(C(=O)Nc3ccccc3Cl)CC2)cc1 | -0.54%
Cc1ccc(C2CCN(C(=S)Nc3cccc(Cl)c3)C2)cc1 (centres undefined) | 1.97%
CCCN(CCc1ccccc1)C1CCc2c(O)cccc2C1 (centres undefined) | 24.5% (active)

Structure (SMILES) | activation
Cc1c(C(=O)N2CCCc3ccccc32)oc2ccccc12 | 5.91%
CCOC(=O)COn1c(=O)c(-c2ccc(OCC)cc2)[n+]([O-])c2ccccc21 | -0.87%
O=S(=O)(NCCCCCCNS(=O)(=O)c1c(F)cccc1F)c1ccc2c(c1)OCCO2 | 2.32%
C/C(=N\NC(=S)NC1CCCCC1)c1ccc(C)o1 | 6.64%
CN(c1ccccc1)S(=O)(=O)c1cc(C(=O)OCC(=O)N2CCN(C(=O)c3ccco3)CC2)ccc1Cl | 3.06%
Fc1ccccc1-c1cc2cc3c(cc2cn1)OCO3 | 7.94%
CCOc1ccc(NC(=O)c2nc(SCC)ncc2Cl)cc1 | 11.8% (active)
O=C(CNS(=O)(=O)c1cccc(C(F)(F)F)c1)Nc1ccccc1F | -1.06%
N#CCCN(C(=O)COC(=O)c1ccc(S(=O)(=O)N2CCCCCC2)cc1)c1ccccc1 | -3.52%
C[C@H]1[C@H]2c3nc4ccccc4n3C[C@H]1ON2C1CCCCC1 | 1.56%
O=C(CC1Nc2ccccc2NC1=O)Nc1ccccc1 (centres undefined) | 17% (active)
CCC(C)(C)NC(=O)CN(C(=O)CCC(=O)Nc1cc(C)ccn1)c1ccc2c(c1)OCCO2 | 2.5%
CCCCOC(=O)NCN1C(=O)C2C3C=CC(C3)C2C1=O (centres undefined) | 9.49% (active)
O=C1CCCc2nn(-c3ccccc3)nc21 | -0.59%
O=C(CSc1nncn1-c1cccnc1)N1CCOCC1 | 1.54%
CC(C)OC(=O)c1c(NC(=O)c2ccco2)sc2c1CCCC2 | 14.5% (active)
N=c1c2c3c(sc2ncn1CCCN1CCOCC1)CCCCC3 | 6.44%
COc1cc2ccccc2cc1C(=O)N(CCN(C)C)c1nc2c(F)cccc2s1 | 0.73%
O=C(NNS(=O)(=O)c1ccc([N+](=O)[O-])cc1)C1CCCCC1 | -4.2%
CCN(CC(=O)Nc1cccc(S(=O)(=O)N2CCCCC2)c1)Cc1ccccc1 | 15.5% (active)

Structure (SMILES) | activation
O=C(CCCCCn1c(=O)[nH]c2ccccc2c1=O)NCCc1c[nH]c2ccccc12 | 12.7% (active)
COc1ccc(C(=O)NC2=NCCS2)c(OC)c1 | 4.66%
O=C(OCC(=O)N1CCCCCC1)c1cnc(Cl)c(Cl)c1 | -5.36%
CC(C)CNS(=O)(=O)c1ccc(CCC(=O)NCc2ccc(Cl)cc2)cc1 | 0.62%
COc1ccc(-c2ccc3c(c2)[C@@H]2C[C@H](N(C)S(=O)(=O)c4ccccc4)[C@H]([C@H](C)O)C(=O)N2CC3)cc1 | 2.65%
Cc1cc(-c2ccc(C)c(S(=O)(=O)NC(C)Cc3ccco3)c2)on1 (centres undefined) | 11.8% (active)
N#Cc1ccc(/C=C2\CCn3c2nc2cc(C(=O)O)ccc2c3=O)cc1 | -2.04%
Cc1ccc2nc(-c3ccncc3)cc(C(=O)Nc3ccncc3)c2c1 | 21% (active)
CCCOc1ccc(C(=O)CCC(=O)OC(C)C(=O)Nc2ccc(NC(C)=O)cc2)cc1 (centres undefined) | 2.99%
COc1ccccc1S(=O)(=O)NCc1ccc(C(=O)N(C)Cc2ccc(F)cc2)cc1 | 16.9% (active)
CN(c1ccccc1)S(=O)(=O)c1ccc(C(=O)N2CCN(c3ccccc3Cl)CC2)cc1 | 0.22%
Cc1ccc(/C([O-])=C(/C(=S)NCc2ccco2)[n+]2ccccc2)cc1[N+](=O)[O-] | 0.24%
O=C(NCC(F)(F)F)Nc1nnc(C(F)(F)F)s1 | 4%
Cc1ccc(C2=N/C(=C\c3ccc(OS(=O)(=O)c4ccc(C)cc4)cc3)C(=O)O2)cc1 | 0.86%
CCNS(=O)(=O)c1ccc(NC(=O)c2cncc(Br)c2)cc1 | 0.87%
Nc1ccc(C(=O)N2CCN(S(=O)(=O)c3ccc(Cl)cc3)CC2)cc1[N+](=O)[O-] | -1.02%
CC1CC(C)CN(C(=O)C2CC(=O)N(c3ccc(F)cc3)C2)C1 (centres undefined) | 5.22%
C[C@@H](CN1CCC[C@H]1CN1C(N)=NC[C@@H]1Cc1ccccc1)N1C[C@@H](Cc2ccccc2)N(CCCC2CCCC2)C1=N | -7.1%
COC(=O)C1=C(O)/C(=C/c2ccc(OCC(=O)Nc3ccccc3)cc2)N=C1C | -2.15%

From PubChem BioAssay AID504692 (The Scripps Research Institute Molecular Screening Center, 2011)
